Screening data: PubChem BioAssay, several laboratories
RecA splice inh = inhibitors of M. tuberculosis RecA intein splicing; inhibition, % (concentration not given with the values); P9WHJ3; cell-free RecA intein splicing, fluorescence; hit rate 0.75% among 290,000; in the data active = inhibition above about 30%
CCHF vOTU inh = CCHFV vOTU protease inhibition. inhibition, % at 11.5 µM. AID 651958. Pep-AMC fluorescence. hit rate 0.55% among 370,000
DUSP3 inh = blocks human VHR1 dual specificity phosphatase; P51452; recombinant VHR phosphatase, pNPP absorbance; inhibition, % at 13.3 µM; hit rate 0.52% among 290,000; AID 1654; in the data active = inhibition above about 50%
3CLpro inhibitor = SARS-CoV 3CLpro protease inhibition | AID 1706 | inhibition, % at 6 µM | recombinant SARS-CoV 3CLpro, quenched FRET peptide cleavage | P0C6X7 | hit rate 0.14% among 290,000; in the data active = inhibition above about 12%
GDH-TPI counter = counter-screen for M. tuberculosis FBA inhibitors: GDH-TPI coupled enzymes | GDH-TPI coupled enzyme counterscreen, NADH absorbance | inhibition, % at 4.8 µM | hit rate 1.2% among 360,000 | AID 588335
Mtb FBA inh = inhibits M. tuberculosis FBA enzyme; P9WQA3; purified M. tuberculosis FBA, fluorescence read-out; inhibition, % at 1 µM; hit rate 2.3% among 360,000; in the data active = inhibition above about 27%
Hits are given with their value; - = inactive; . = no result shown; + = active, no number. Only some compounds are listed: those with a hit (about 4.7% of all), similar ones and a draw of the others. Cut-off read from the data, not from the text of the source, unless noted: active = inhibition above about 30%; inactive = the rest.

SMILES | RecA splice inh | CCHF vOTU inh | DUSP3 inh | 3CLpro inhibitor | GDH-TPI counter | Mtb FBA inh
O=c1[nH]ncc(N/N=C\c2ccc(O)cc2O)c1Cl | - | - | - | - | 38 | -
Cc1noc(C)c1S(=O)(=O)Nc1ccc2c(c1)CC(=O)N([C@H](C)CO)C[C@H](C)[C@H](CN(C)S(=O)(=O)c1ccc(F)cc1)O2 | . | - | . | . | - | -
COc1ccc(Cn2cc(CN3[C@@H](c4ccccc4)COc4cc(Br)ccc4S3(=O)=O)nn2)cc1 | . | - | . | . | . | .
Cc1cccc(C(=O)N=c2c(C#N)cc3c(=O)n4cccc(C)c4nc3n2Cc2ccco2)c1 | - | - | - | - | - | 168.1
COc1cc(/C(O)=C(\C#N)c2nc3ccccc3[nH]2)cc(OC)c1OC | - | - | - | - | 38 | -
COCCn1c(-c2ccc(C#N)cc2)nc2c1c(=O)[nH]c(=O)n2Cc1ccccc1 | - | - | - | - | - | +
O=C(NC1CC1)c1cc(-c2ccco2)nc2ccccc12 | - | . | - | - | - | 63.0
O=c1c2c(nc3cc(-c4ccc(F)cc4)[nH]n13)CCCC2 | - | - | - | - | - | -
O=C(N=C1SC2CS(=O)(=O)CC2N1c1ccccc1)c1cccc([N+](=O)[O-])c1 (stereo unspecified) | . | - | . | . | - | -
CCOc1cc(/C=C2\C(=N)N3N=C(N4CCCCC4)SC3=NC2=O)ccc1OC(=O)c1ccco1 | 35 | - | - | - | - | -
O=C(N/N=C/c1cccnc1)/C(=C\c1cccs1)NC(=O)c1ccccc1 | - | - | - | - | 47 | -
COc1ccc(/C=C/C(=O)Nc2cccnc2Cl)cc1 | - | - | - | - | 31 | -
O=C(CCn1nnc2ccccc21)N1CCN(c2cccc(C(F)(F)F)c2)CC1 | . | - | . | . | . | .
COC(=O)C(Cc1ccc(O)cc1)N1Cc2ccccc2C1=O (stereo unspecified) | - | - | - | - | - | -
COc1ccc(NC(=O)CN2CCN(C3c4ccccc4-c4ccccc43)CC2)c(OC)c1 | - | - | - | - | - | -
COc1ccc2oc(C(=O)OCC(=O)Nc3ccc(N4CCOCC4)cc3)c(C)c2c1 | - | - | . | . | - | -
Cc1ccc(/C=N/Nc2nncc(-c3ccccc3)n2)o1 | - | - | - | - | 44 | -
Cc1ccccc1NS(=O)(=O)c1c(C(=O)N2CCCCCC2)c(C)n(C)c1C | - | - | - | - | - | -
COc1ccccc1Oc1cc(C#N)c(C#N)cc1-n1nnc2ccccc21 | 41.8 | - | - | - | - | -
Cc1cc(=O)oc(C)c1C(=O)NCc1ccco1 | - | - | - | - | - | -
COc1ccc(NC(=O)CC(c2ccco2)C(C)C)cc1 (stereo unspecified) | - | - | . | - | - | -
CC(=O)c1cccc(NC(=O)C2Cc3c(-c4cccc(C(C)=O)c4)ccnc3O2)c1 (stereo unspecified) | . | - | . | . | - | -
OCCN(Cc1ccccc1)c1ncnc2sccc12 | . | - | 51.1 | - | - | -
COc1cccc(-c2csc(N3CCN(CC(=O)NNC(=O)c4ccco4)CC3)n2)c1 | - | - | - | - | - | -
S=c1[nH]nc(-c2cc3c(s2)-c2ccccc2CC3)o1 | - | - | - | - | - | +
SMILES | RecA splice inh | CCHF vOTU inh | DUSP3 inh | 3CLpro inhibitor | GDH-TPI counter | Mtb FBA inh
O=C(NC1=NCCS1)c1ccc(-c2ccc(Cl)cc2)o1 | - | - | - | - | 55.2 | 136.3
CCOc1ccc(Cn2c3ccc(OC)cc3c3nc4ccccc4nc32)cc1 | . | - | - | - | - | -
NS(=O)(=O)c1ccc(NC(=O)c2cc(-c3cccs3)nc3ccccc23)cc1 | - | - | - | - | - | -
CC1(C)Cc2c(cnn2-c2ccccc2)C(=O)/C1=N\NC(=O)c1ccccc1N | - | - | - | - | - | -
Cc1c(OCC(=O)NCCN2CCOCC2)ccc2c3c(c(=O)oc12)CCC3 | - | - | - | - | - | -
CCCCCCCCNS(=O)(=O)/C=C/c1ccc(OC)cc1CNC(=O)OC(C)(C)C | . | - | . | . | . | .
Cc1nn(C(=O)CNS(=O)(=O)c2ccccc2)c(C)c1Sc1ccc(Cl)cc1 | 32 | - | - | - | - | -
COc1ccc(NC(=O)CSc2nnc(NC(=O)C3CC3)s2)cc1OC | - | - | - | - | - | -
CC(=O)c1c(C)[nH]c(C(=O)N2CCN(c3ccccn3)CC2)c1C | - | - | 56.9 | - | - | -
OC1CCN(c2cc(-c3ccccc3)nc3cc(-c4ccc(F)cc4)nn23)CC1 | - | - | - | - | - | -
CC(=O)N1c2ccc(S(=O)(=O)N3CCCC3)cc2CC1C(=O)NCc1ccccc1F (stereo unspecified) | - | - | 56 | - | - | -
NC(=O)N/N=C/c1ccc(-c2cccc(C(F)(F)F)c2)o1 | - | - | - | - | - | -
